Results as given in PMC12670160, “A drug-repurposing screen of FDA- and EMA-approved drugs identifies two NF-κB inhibitors active against eumycetoma” (Journal of Antimicrobial Chemotherapy, 2025).
Counter-ions that a name gives are not always drawn. Out of some 5,300 compounds screened, about 130 (2.5%) showed an effect of 50% or more. What follows is part of a selection rich in strong results, with near analogues and random picks from the rest.

test system: M. mycetomatis strain mm55; settings: primary screen, metabolic activity vs growth control; 96 h, 2 µM; inhibitor

SMILES | % viability [%]
C[C@]12CCC(=O)C=C1CCC1C2C(=O)C[C@@]2(C)C1CC[C@]2(O)C(=O)CO (some centres unmarked) [ONC0005338, cortisone] | 64.83
O=c1[nH]ccc2cc(OC3CCNCC3)ccc12 [ONC0001198, sar407899 hydrochloride] | 94.6
Cc1c[nH]c(-c2cnc(NCCNc3ccc(C#N)cn3)nc2-c2ccc(Cl)cc2Cl)n1 [ONC0004531, chir99021 ct99021 hcl] | 57.04
CN1C2C[C@H](OC(=O)[C@H](CO)c3ccccc3)C[C@@H]1[C@@H](O)C2 [ONC0003283, anisodamine hydrobromide] | 41.57
COc1ccc(NS(=O)(=O)c2ccc(I)cc2)cc1N1CCN(C)CC1 [ONC0001661, sb258585] | 76.38
CC(O)COC[C@H]1O[C@@H]2O[C@H]3[C@H](O)[C@@H](O)[C@@H](O[C@H]4[C@H](O)[C@@H](O)[C@@H](O[C@H]5[C@H](O)[C@@H](O)[C@@H](O[C@H]6[C@H](O)[C@@H](O)[C@@H](O[C@H]7[C@H](O)[C@@H](O)[C@@H](O[C@H]8[C@H](O)[C@@H](O)[C@@H](O[C@H]1[C@H](O)[C@H]2O)O[C@@H]8COCC(C)O)O[C@@H]7COCC(C)O)O[C@@H]6COCC(C)O)O[C@@H]5COCC(C)O)O[C@@H]4COCC(C)O)O[C@@H]3COCC(C)O (some centres unmarked) [ONC0003826, hydroxypropylbetacyclodextrin] | 73.6
Cc1ccc2c(Br)cc(Br)c(OC(=O)c3ccccc3)c2n1 [Broxaldine] | 3.407
Cc1ccc2c(c1)c1c(n2CCc2ccc(C)nc2)CCN(C)C1.Cl.Cl [ONC0000365, latrepirdine dimebon dihydrochloride] | 70.26
O=c1[nH]c(=O)n([C@H]2C[C@H](O)[C@@H](CO)O2)cc1Br [ONC0001774, 5brdu] | 105.2
O=C1NCN(c2ccccc2)C12CCN(CCCC(c1ccc(F)cc1)c1ccc(F)cc1)CC2 [ONC0003520, fluspirilene] | 48.06
Cc1cc(C)c(NC(=O)N(Cc2ccc3c(c2)Cc2ccccc2-3)C2CCCCCC2)c(C)c1 [ONC0000194, ym750] | 45.17
O=C(CCCN1CCC2(CC1)C(=O)NCN2c1ccccc1)c1ccc(F)cc1 [ONC0000014, spiperone] | 87.63
O=C(Oc1cccc2cccnc12)c1ccccc1 [ONC0003987, benzoxiquine] | 75.23
C[C@H]1c2cccc(O)c2C(=O)C2C(=O)[C@]3(O)C(=O)C(C(N)=O)C(=O)[C@@H](N(C)C)[C@@H]3[C@@H](O)[C@@H]21 (some centres unmarked) [ONC0000682, doxycycline hydrochloride] | 94.49
O=C(O)Cc1ccc(OCCNC[C@H](O)c2ccccc2)cc1 [ONC0001068, zd2079] | 36.58
COc1c2occc2cc2ccc(=O)oc12 [ONC0005318, methoxsalen] | 102.8
CC(C)=CCC/C(C)=C/CC/C(C)=C/CCC(O)OC/C=C(\C)CCC=C(C)C (centres unmarked) [ONC0000430, geranylfarnesylacetate gefarnate] | 66.04
CCOC(=O)c1ccc(NC2CCCCC2)c(N)c1 [ONC0000320, ferrostatin1] | 39.11
O=C(C[C@H]1NCCC[C@@H]1O)Cn1cnc2cc(Br)c(Cl)cc2c1=O (racemic) [ONC0004939, halofuginone] | 90.07
OC[C@H]1O[C@@H](O[C@@H]2[C@H](O)[C@@H](O)[C@H](O[C@H]3[C@H](O)[C@@H](O)C(O)O[C@@H]3CO)O[C@@H]2CO)[C@H](O)[C@@H](O)[C@H]1O (stereo partly drawn) [ONC0004130, 4galactosyllactose] | 126.3
Cc1c(S(=O)(=O)O)oc2c1C(=O)C(=O)c1c-2ccc2c1CCCC2(C)C [ONC0003377, sodiumtanshinoneiiasulfonate] | 55.5

SMILES | % viability [%]
CCCCCCc1ccc(O)cc1O [ONC0000355, hexylresorcinol] | 72.69
CC[C@@]1(C2O[C@@H](C3O[C@@](O)(CO)[C@H](C)C[C@@H]3C)C[C@@H]2C)CC[C@H]([C@]2(C)CC[C@]3(C[C@H](O)[C@@H](C)[C@@H]([C@@H](C)[C@@H](OC)[C@H](C)C(=O)O)O3)O2)O1 (some centres unmarked) [ONC0004087, monensin sodium] | 133.1
C[N+]1(C)C2CCC1CC(OC(=O)C(CO)c1ccccc1)C2 (centres unmarked) [ONC0003986, methylatropine nitrate] | 73.02
O=C1c2ccccc2C(=O)c2ccccc21 [ONC0002912, anthraquinone] | 73.56
O=C(Nc1cccc(Cl)c1)c1ccccn1 [ONC0004653, vu 0364770] | 68.57
CCNC(=O)N1CCN(CCCC(c2ccc(F)cc2)c2ccc(F)cc2)CC1 [ONC0003498, amperozidehcl] | 32.95
O=c1[nH]c2ccccc2n1C1CCN(CCCC(c2ccc(F)cc2)c2ccc(F)cc2)CC1 [ONC0000675, pimozide] | 106.9
O=C(O)c1ccc(CN2CCC(CN[C@@H]3C[C@H]3c3ccccc3)CC2)cc1 [ONC0001137, gsk2879552] | 48.21
O[C@H](CNC[C@@H](O)[C@H]1CCc2cc(F)ccc2O1)[C@@H]1CCc2cc(F)ccc2O1 [ONC0004039, nebivolol hydrochloride] | 98.08
Nc1nc2c(c(=O)[nH]1)NC(CNc1ccc(C(=O)N[C@@H](CCC(=O)O)C(=O)O)cc1)CN2 (some centres unmarked) [ONC0005519, tetrahydrofolicacid] | 129.8
CC(C(=O)O)c1ccc2c(c1)Cc1ccccc1-2 (centres unmarked) [ONC0003773, cicloprofen] | 135.8
NCCC(=O)N[C@@H](Cc1cnc[nH]1)C(=O)O [ONC0002788, carnosine] | 115.1
c1cnc2cc3c(cc2n1)C1CNCC3C1 [ONC0004813, varenicline tartrate] | 83.4
CC(=O)[C@H]1CC[C@H]2[C@@H]3CC=C4C[C@@H](O)CC[C@]4(C)[C@H]3CC[C@]12C [ONC0003199, pregnenolone] | 77.25
O=CN1CCC(C(=O)NCCN2CCC(=C3c4ccccc4C=Cc4ccccc43)CC2)CC1 [ONC0001856, at1015] | 84.57
CCC(C)CC(C)CCCCCCCCC(=O)N[C@H]1C[C@@H](O)[C@@H](NCCN)NC(=O)[C@@H]2[C@@H](O)CCN2C(=O)[C@H]([C@H](O)CCN)NC(=O)[C@H]([C@@H](O)[C@H](O)c2ccc(O)cc2)NC(=O)[C@@H]2C[C@@H](O)CN2C(=O)[C@H]([C@@H](C)O)NC1=O (some centres unmarked) [ONC0002201, caspofungin acetate] | 69.7
O=C1O[C@@H](CO)[C@H](O)[C@@H](O)[C@@H]1O [ONC0003123, gluconolactone] | 67.77
Nc1ncnc2c1ncn2[C@H]1O[C@@H](C(=O)N2CCN(CC(=O)Nc3cccc4c3CNC4=O)CC2)[C@H](O)[C@@H]1O [ONC0001619, eb47] | 55.83
CCCN1C[C@@H](NS(=O)(=O)N(CC)CC)C[C@@H]2Cc3c(O)cccc3C[C@H]21 [ONC0000942, quinagolide hydrochloride] | 65.37
O=C(NC1CCN(Cc2ccccc2)CC1)c1ccc(I)cc1 [ONC0003079, 4ibp] | 71.08
COc1cccc(/C=N/C=N/c2cccc(OC)c2)c1 [ONC0002505, dmeob] | 75.27

SMILES | % viability [%]
CC1(C)Oc2ccc(C#N)cc2[C@H](N(Cc2ncc[nH]2)c2ccc(Cl)cc2)[C@H]1O [ONC0001872, bms191095] | 47.09
O=C(O)COc1ccc(OCCNC[C@H](O)COc2ccccc2)cc1 [ONC0002275] | 78.74
COc1ccc(NS(=O)(=O)c2ccc(N)cc2)nn1 [ONC0000622, sulfamethoxypyridazine] | 113.3
CCCCN(CCCC)CC(O)c1cc(Cl)cc2c1-c1ccc(Cl)cc1/C2=C/c1ccc(Cl)cc1 (centres unmarked) [ONC0000941, lumefantrine] | 75.53
NS(=O)(=O)Nc1ncnc(OCCOc2ncc(Br)cn2)c1-c1ccc(Br)cc1 [ONC0002096, aprocitentan] | 65.83
CCCCN(CCCC)CCC(O)c1cc2c(Cl)cc(Cl)cc2c2cc(C(F)(F)F)ccc12 (centres unmarked) [ONC0003518, halofantrinehcl] | 46.17
C[N+](C)(C)[C@@H](Cc1c[nH]c(=S)[nH]1)C(=O)O [ONC0003509, lergothioneine] | 51.74
O=C(Nc1cnc(Cl)nc1)c1ccc(F)c(F)c1 [ONC0001921, ica069673] | 29.87
CCOC(=O)N1CSCC1C(=O)O (centres unmarked) [ONC0002766, 3ethyl thiazolidine34dicarboxylate] | 97.19
CN(C)[C@@H]1C(=O)C(C(N)=O)C(=O)[C@@]2(O)C(=O)C3C(=O)c4c(O)cccc4[C@@](C)(O)[C@H]3C[C@@H]12 (some centres unmarked) [ONC0000563, tetracycline hydrochloride] | 113.1
CC(C)N[C@@H]1CCn2c(=O)[nH]c3cccc(c32)[C@H]1O [ONC0001941, zilpaterolhcl] | 67.69
CC[C@@H]1C(=O)N(C)c2cnc(Nc3ccc(C(=O)N[C@H]4CC[C@H](N5CCN(CC6CC6)CC5)CC4)cc3OC)nc2N1C(C)C [ONC0005061, bi6727 volasertib] | 89.64
CC(C)c1cc(CNc2nc(Nc3cc(C4CC4)[nH]n3)cc(N3CCN(C)CC3)n2)on1 [ONC0000976, xl228] | 85.75
Oc1c(I)cc(I)c2cccnc12 [ONC0000463, iodoquinol] | 67.55
CCC(C/C=C/c1ccccc1)(c1ccccc1)N(C)CC1CC1 (centres unmarked) [ONC0003075, igmesine] | 61.21
CCCCCCCCCC(=O)OCCN1CCN(CCCN2c3ccccc3Sc3ccc(C(F)(F)F)cc32)CC1 [ONC0003289, fluphenazine decanoate] | 48.22
O=C(COc1ccc(C(=O)c2ccccc2)cc1)NC1CCN(Cc2ccccc2)CC1 [ONC0000156, adiporon] | 92.46
c1cnc(NCc2ccc(CNc3ncccn3)cc2)nc1 [ONC0002000, msx122] | 83.13
CCCCOc1ccc(CC(=O)NO)cc1 [ONC0000683, bufexamac] | 91.55
C[N+]1([O-])C2CCC1CC(OC(=O)C(CO)c1ccccc1)C2 (centres unmarked) [ONC0004212, atropine oxide] | 82.92
